About 83,000 compounds went through this panel and 20% of them were active in at least one assay; those are over-represented in the sample as a whole.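 Compound tested at a single concentration for 48 hours in 96-well plates; a percent growth value below 10 was scored as active.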 Active and inactive are the calls of the source.
Assays:
Experiment in all cases: NCI-60 one-dose screen, 48 h (100 = growth as untreated, 0 = no growth, -100 = all killed)
Conditions in all cases: 10 µM unless noted
[1] = test system: NCI-H23 lung
[2] = test system: NCI-H226 lung
[3] = test system: NCI-H322M lung
[4] = test system: HOP-62 NSCLC
[5] = test system: NCI-H460 lung
[6] = test system: HOP-92 NSCLC
[7] = test system: NCI-H522 lung
[8] = test system: A549/ATCC NSCLC
[9] = test system: 786-0 renal
[10] = test system: COLO 205 colon
[11] = test system: DU-145 prostate
[12] = test system: K-562 leukemia
[13] = test system: MALME-3M melanoma
[14] = test system: MDA-MB-231 breast
[15] = test system: RXF 393 renal
[16] = test system: SF-268 CNS
[17] = test system: SF-295 CNS
[18] = test system: SF-539 CNS
[19] = test system: UACC-257 melanoma
[20] = test system: M14 melanoma

Measured: growth

CCOC(=O)C1=C(C)n2nc(CC#N)c(C#N)c2NC1c1ccc(CC)cc1 (stereo not given)
inactive: [1] 85.6% | [2] 87.6% | [3] 85.6% | [4] 81.7% | [5] 104% | [6] 85.9% | [7] 85.5% | [8] 96.5% | [9] 106% | [10] 97.8% | [11] 106% | [12] 106% | [13] 86.8% | [14] 87.5% | [15] 107% | [16] 99.1% | [17] 101% | [18] 110% | [19] 111% | [20] 91.5%

CC(=O)c1ccc(NC(=O)CSc2nnc(-c3cc(-c4ccc(C)cc4)nc4ccccc34)o2)cc1
active: [9] 3.06% | [13] -5.39% | [14] -2.97%
inactive: [1] 27.6% | [2] 58.7% | [3] 86.5% | [4] 17.6% | [5] 10.5% | [6] 66.9% | [7] 23.2% | [8] 48.9% | [10] 77.4% | [11] 63.5% | [12] 38.1% | [15] 59% | [16] 55.2% | [17] 69.5% | [18] 53.7% | [19] 101% | [20] 57.9%

COc1cccc(NC(=O)Nc2ccc(Oc3ncnc4[nH]c(C)c(C)c34)cc2)c1
inactive: [1] 70.7% | [2] 105% | [3] 105% | [4] 97.5% | [5] 61.3% | [6] 110% | [7] 57.8% | [8] 79.7% | [9] 109% | [10] 102% | [11] 91.9% | [12] 83.7% | [13] 114% | [14] 97.1% | [15] 109% | [16] 81.3% | [17] 91.7% | [18] 64.6% | [19] 97.7% | [20] 100%

COc1cc(NC(=O)Nc2cnc(Nc3ccc(N4CCOCC4)cc3)nc2Oc2ccc(C(F)(F)F)cc2)cc(OC)c1
inactive: [1] 105% | [2] 97.7% | [3] 106% | [4] 95.5% | [5] 105% | [6] 99% | [7] 95.9% | [8] 103% | [9] 109% | [10] 127% | [11] 118% | [12] 95.3% | [13] 118% | [14] 96.7% | [15] 110% | [16] 101% | [17] 111% | [18] 103% | [19] 101% | [20] 107%

C=C(C)[C@@H]1CC[C@]2(C(=O)OCCOCCOCC[P+](c3ccccc3)(c3ccccc3)c3ccccc3)CC[C@]3(C)[C@H](CC[C@@H]4[C@@]5(C)CC[C@H](C)C(C)(C)[C@@H]5CC[C@]43C)[C@@H]12
active: [1] -80% | [2] -70.9% | [3] -98.1% | [4] -79.5% | [5] -78% | [6] -83.3% | [7] -80.6% | [8] -83.7% | [9] -83.3% | [10] -82.2% | [11] -92.1% | [12] -65.7% | [13] -79.4% | [14] -74% | [15] -85.3% | [16] -74.5% | [17] -87.5% | [18] -90.3% | [19] -88.1% | [20] -77.4%

C[C@]12CC[C@@H]3c4ccc(O)cc4CC[C@H]3[C@@H]1C[C@H](O)C2
inactive: [1] 100% | [2] 104% | [3] 89.5% | [4] 72.8% | [5] 74.3% | [6] 86.1% | [7] 54.6% | [8] 49.5% | [9] 88.1% | [10] 128% | [11] 93.9% | [12] 19.7% | [13] 80.5% | [14] 64.6% | [15] 100% | [16] 78.4% | [17] 87.3% | [18] 73.5% | [19] 78.5% | [20] 52.7%

CCN1CCN(Cc2ccc(NC(=O)c3cccc(C#Cc4cccc5[nH]nc(N)c45)c3)cc2C(F)(F)F)CC1
active: [1] -42.9% | [3] -49.6% | [4] -76.4% | [5] -72.2% | [6] -62.7% | [7] -84.7% | [8] -91.2% | [9] -81.6% | [10] -76.2% | [11] -70% | [12] -43.8% | [13] -71.4% | [14] -85% | [15] -92% | [16] -41.5% | [17] -88.4% | [18] -98% | [19] -75.7% | [20] -83.5%
inactive: [2] 16.6%

CCOC(=O)CC[C@H](NC(=O)c1ccc(NC)c2ccccc12)C(=O)OCC
inactive: [1] 105% | [2] 100% | [3] 106% | [4] 93.6% | [5] 101% | [6] 92.3% | [7] 91.2% | [8] 89.9% | [9] 102% | [10] 106% | [11] 104% | [12] 92.9% | [13] 114% | [14] 97.9% | [15] 111% | [16] 100% | [17] 101% | [18] 98.1% | [19] 86.1% | [20] 99.5%

COc1cc(-c2csc(NC(=O)Nc3ccc(C(F)(F)F)cc3)n2)cc(OC)c1OC
active: [1] 2.62% | [2] 0.0527% | [4] 9.05% | [5] 4.98% | [6] -24.5% | [7] -25% | [8] 5.16% | [9] -10% | [10] -44.4% | [12] 7.21% | [13] -12.1% | [14] -14.3% | [15] -4.21% | [17] -12.4% | [19] -18.1% | [20] 5.54%
inactive: [3] 33.5% | [11] 20.8% | [16] 29.1% | [18] 16%

CNC(=O)c1cc(Oc2ccc3c(c2)sc2nc(-c4ccc(NC(C)=O)cc4)cn23)ccn1
active: [15] 8.2%
inactive: [1] 60.1% | [2] 72.3% | [3] 69.6% | [4] 41.5% | [5] 49.8% | [6] 35.3% | [7] 28.4% | [8] 59.6% | [9] 33.8% | [10] 47% | [11] 23.1% | [12] 50.5% | [13] 71.8% | [14] 59.5% | [16] 64% | [17] 26.2% | [18] 62.8% | [19] 70.9% | [20] 46.5%

Nc1c(C(=O)Nc2ccccn2)sc2nc3c(cc12)CCCCCC3
inactive: [1] 41% | [2] 42.1% | [3] 33% | [4] 17.8% | [6] 30.8% | [8] 14.1% | [9] 10.7% | [11] 11.4% | [13] 20.7% | [14] 49.4% | [16] 35.6% | [19] 49.5%
active: [5] 6.37% | [7] 6.47% | [10] 8.74% | [12] 7.85% | [15] -8.82% | [17] 0.944% | [18] 6.92% | [20] 7.38%

CCOCc1nc2ccccc2c(=O)[nH]1
inactive: [1] 94.7% | [2] 91.7% | [3] 100% | [4] 102% | [5] 101% | [6] 102% | [7] 91.3% | [8] 100% | [9] 103% | [10] 108% | [11] 107% | [12] 119% | [13] 89.6% | [14] 103% | [15] 117% | [16] 101% | [17] 99.6% | [18] 102% | [19] 108% | [20] 96.2%

CC(=O)c1cnc(-c2ccccc2)nc1CBr
inactive: [1] 87.7% | [2] 92.1% | [3] 102% | [4] 94.3% | [5] 98.2% | [6] 58.7% | [8] 99% | [9] 86.3% | [10] 36.9% | [11] 70.9% | [13] 55.8% | [14] 66.4% | [15] 60% | [16] 84.8% | [17] 97.8% | [18] 91.6% | [19] 95.3% | [20] 69.8%
active: [7] -23.4% | [12] 3.21%

CC(C)NS(=O)(=O)c1cccc(-c2ccc3c(=O)n(CCCN)c4c(c3c2)C(=O)c2ccccc2-4)c1
inactive: [1] 93.4% | [2] 93.4% | [3] 115% | [4] 91.9% | [5] 102% | [6] 105% | [7] 85.3% | [8] 102% | [9] 98% | [10] 106% | [11] 107% | [12] 88.3% | [13] 118% | [14] 108% | [15] 109% | [16] 98.2% | [17] 104% | [18] 104% | [19] 110% | [20] 115%

C=C(C)[C@@H]1CC[C@]2(C(=O)N=C=S)CC[C@]3(C)[C@H](CC[C@@H]4[C@@]5(C)CCC(=O)C(C)(C)[C@@H]5CC[C@]43C)[C@@H]12
inactive: [1] 32.9% | [2] 48.8% | [3] 42.8% | [4] 30.1% | [6] 18.2% | [7] 15.3% | [8] 26.2% | [9] 37.2% | [11] 33.5% | [12] 18.8% | [13] 40.7% | [14] 18% | [15] 50.6% | [16] 36.5% | [17] 36% | [18] 31.8% | [19] 54.7% | [20] 39.3%
active: [5] 6.85% | [10] -19.1%
